This note sets out measurements from the supplement of paper PMC12632987.

The full ranking holds about 4,500 sequences; the median of “median log2 fold change of GCK-ALFA target abundance (FLAG IP / Myc IP barcode read proportion)” is about 0.078, and the lowest 2% start at about -0.6. Many of the other results were omitted from the sample, so the lowest values are more common in it than they were.

To fix the notation:
B1: GBRAP_11_2768 (protein)
chain: KKEELKKAAELAEKAAKTVEKLLKEGVDNEELLKEIEELLKELKKLTEKYGNEDMKKLVKIAEELLEEIKKDPENAEEYAKELKATLDVLAGQYLLEAEE
B2: GBRAP_128_3156 (protein)
chain: SVEEVRKKTRELLEKIKESDDETARELARELFELIGTLSPEEAEAAVEVILERLPELSEEKLEILADVAREMMPKYDPYKANLLAEVEVEALNEAEELEE
B3: GBRAP_160_4781 (protein)
chain: SEKKEKLKKAIEEAAKEIKEAIDTESPEQVLTVVRGEGGDILQEAEELGIDNEEALEGLDKGIKELEAAMKAAADASPEEKKAIVDKAKEKMIETLDKLT
B4: GBRAP_52_5905 (protein)
chain: MRARLRADLEEIIAAVRAGDLEAARAKARELAETYDDEELELAAEELAALVLEAPREDLPAWWRTAEIIAEALEEAGRDEVLADLVLSRTAAAIHEVLQR
B5: GBRAP_184_5056 (protein)
chain: MIHEKVIKAETLEELEEKLEELEEELKDFKGELIVHVEIPEFTEEMIELIIERLKRILENGYVSSVTLGLDGKMSEEVVDLAIKLADEAGIKLVIALEEE
B6: GBRAP_14_3829 (protein)
chain: MEEIEAVIEEAREDLIELFEEIVPEKAEELAEAVEEVFEELKRRIKETGNVEEAIEEARERLKEEAKKILADEPEEIRNLVLAAIDIEFAELEEEIEELL
B7: GBRAP_160_4075 (protein)
chain: SKETEELKKEIKEIAEEAIEFIKESNLENQIAIAEMMAGDILMLVFEAPFISDEDEERIDKILDKYVELLKENKDWSLEEKEEIIKEMAEEVIKEVEKAS
B8: GBRAP_11_2853 (protein)
chain: KKEKLKEIAELAEEAIKLLEELLKKGVDDEELQKKILEKLKELLELVKKYLDEADVKLAEYALESFEKSLKDPENAEEYVNEALAFLRVLLGNVLLEIDE
B9: GBRAP_78_6627 (protein)
chain: EVEELLEKALEKVEEAAKLATKIPSEKAIDILDELIDAFEYLEEAIEEGGDLEKIEKALKELKKALELIKEQNDPKLEPLKKEVEEAIKLLEKAKKKIKE
B10: GBRAP_177_5010 (protein)
chain: SRLAEIEAAADDPEALLALVAATDLRELSREELLALLRALARAIAREGPRPELLEAAVRVAVALITDHGVSLAEVVAILIEHADPDTVEEVVERVAERLA
B11: GBRAP_39_5638 (protein)
chain: SREEEAEETFDYLEALGAKLLSERGISLDELLEEEYKYAREAFKDDPELLAAIDELYELALKGDDTDKLAAAGAFSLVREGKSKEEVLEAVELLIYYLKS
B12: GBRAP_160_4650 (protein)
chain: EERKEKLKERIKELIEEAYEMMKGETHEERIAIARVMGGDIILELDEDEGVSDEAIEEVDKIMDEFVATLEANPDLTDEEIRALLEEMLKKIFEIIDKYT
B13: GBRAP_9_7158 (protein)
chain: MDELVAKLREVIEDAFEEIKEVVPEEVKPIVEKLREEAEKRLEELEEDPEATPEELVEEAKRILREFRERMKKEVDEETAKIVDAIVDTAELEIEEIEEE
B14: GBRAP_39_5717 (protein)
chain: EEEEEAENIFSYYEAVGAAEMYKRGISLEELFERTLAEARELAADDPELLAALEELEELALKAGDEAKLAATGIMVRLVEGAPREEVLADLKKLIAYLKS
B15: GBRAP_160_4742 (protein)
chain: KEELEKLKKEIEEIFKEGIELLKESEKEEALTIVRGIMGDVIMEVMSSEAASDELEEKIAEIADKAIEEVEKNKDAPIEKVIEIVEKAREEILKLIEEEI
B16: GBRAP_160_4574 (protein)
chain: SEEMKKLKEEIKEITEEAKEFIEGQSREEQIAIVKVAMGDILLLLDENPLVSDETEDKAAAIGDALIAYIEAHPDLTAEEIKELLEKATEEIIKLIEKEE
B17: GBRAP_128_3555 (protein)
chain: STEEVVEEAEELLEKIKESDEEEAREYARELVRLLASVDEESREAIVKVILERLPELTVEQLEILADVFREERPKVDPDVANALAEIEVEALNVALEKEE
B18: GBRAP_137_3630 (protein)
chain: ATVEIEVEEYEDVVEITVTLKDAAKAEAVKELVLDVAHEHGALAVSVEVEEDGTLVVTVWVPREKAEAFLEALVRRLQTELGLRVRVRNLDTGEEEEFEP
B19: GBRAP_128_3422 (protein)
chain: SRAAAVARARALLEAMKTADDATAAALADELAALFASADLETAEAIAEVIRAEIPKLTAKQLDILADAFRAALPKLTPEKANIAADVIVDLLNEREELEE
B20: GBRAP_128_3379 (protein)
chain: MDEEKLERVRELVRRAIESDVEETRELTREVVRLMGTLSPEEREAAAEIVIEALPEFSREKLDAIADTIRELRPELDPLGQELAAEVEVAALNRAEELEE
B21: GBRAP_52_6373 (protein)
chain: MEERARELARRILELAEAGDEEGLREEVRRIVEEESDELIAAVLRELRDMILTEPGLDPEALLTAAATLASEVLEAEKGTPETWAALTELLAAALALEQA
B22: GBRAP_52_5974 (protein)
chain: MEEEMRKLAKEIVALILAGDEAGARALLEEIAATKTEEEITLLFKELAKLAKTATPEERDAIVEAALLAEDIALAAGFDEAVMDSNLADVVKAAVDAEKA
B23: GBRAP_184_5132 (protein)
chain: TLLERAVEAKTAEELIAKARAVVEEAAAAGARLVLSVFAEDLSVEDNIAVIRELGELKAAHPQIEAIIVDLPEVSEEDLDKLIEAADAAGVKLVAAIPDE
B24: GBRAP_52_6073 (protein)
chain: MEEKIEKLAEEITEAIKAGDDEKALELLEKAVKELSEEEIKKLLVLTAKKVAKLNEEEHERFVDILDEFEDILIENGISEEDALLIVGDALAALAKEVAK
B25: GBRAP_52_6102 (protein)
chain: MREELRKKVREILELVREGKLEEARKKIKELVESLNDEEIRLVADEIAELAREAAPEDLDAVWTLAEMFAEELEKAGKPEVLVDYLLASTAAALYEREQA
B26: GBRAP_195_5410 (protein)
chain: MKVVGRVLRIEESDTPEDILAKIEAIVAEVKEESNGDLVLVVARHPSVPEETVRAAVAEAAERYPEIKITVEIFDDISLPLETLEAFARMEVANEEEERE
B27: GBRAP_160_3988 (protein)
chain: EEEKKKLLKEIEEIFKETYELASGEDPENRLTVVRVHMGEILLLAEESGILSEESIEKIDEILDELVEKVAANPDMTDEELKALLEEALKKIKEIIEAEK
B28: GBRAP_137_3679 (protein)
chain: MKVKITIEEHEDVVEITVTIEDKETGEELAEKIEDIAVEVGALAISVEKNEDGTYEVTIYVPKEKLEELLKKILELLKDADEVEIIRIVDGKETVEVIKN
B29: GBRAP_73_6498 (protein)
chain: LTDTGLTDEEIADIVDHENDIFNGGEEAYEAAVARIRAALPELSPERQELLRRILEAAERAKKKDKLLAYELVALALAVVEGLDLEKARRALEALEKRLE

Sequence of GABARAP, O95166 (O95166 whole entry, the tested form may be a part): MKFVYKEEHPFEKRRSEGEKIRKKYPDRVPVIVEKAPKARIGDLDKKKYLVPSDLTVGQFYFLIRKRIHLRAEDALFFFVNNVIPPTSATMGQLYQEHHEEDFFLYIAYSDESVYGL

This test concerns the target GABARAP, O95166. Briefly: median log2 fold change of GCK-ALFA target abundance (FLAG IP / Myc IP barcode read proportion) (log2 ratio); each designed protein is fused to an ALFA-tag nanobody in HEK293 cells to bring the named protein to FLAG-tagged glucokinase (GCK); Myc marks an untargeted standard; higher = target protein stabilised (more abundant). Conditions: target protein: 3xFLAG-MCP-GCK-ALFA reporter; HEK293 landing pad (RPLP). A digest of the protocol: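 Sequencing of reverse-transcribed, amplified circular RNA barcodes from anti-FLAG and anti-Myc immunoprecipitates provided the readout for an ALFA-nanobody-fused binder library recombined into HEK293 landing-pad cells. Those cells were induced with 2 μg mL^−1 doxycycline, transfected with a plasmid expressing a FLAG-tagged target and a Myc-tagged standard, and lysed after 48 h. Target abundance is the per-binder median log2 ratio of FLAG to Myc barcode read proportions. Only barcodes at a proportion of ≥10^−7 in both replicates and binders with ≥3 barcodes per replicate were kept, with a 10^−6 pseudocount added before the two replicates were pooled.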
With B1, the “median log2 fold change” value turned out to be 0.117.

For the molecule B2, the “median log2 fold change” value is -0.269.

With B3, the “median log2 fold change” value was 0.333.

For B4, the “median log2 fold change” value was -0.658.

As to B5, the “median log2 fold change” value was found to be 0.234.

Take B6: the “median log2 fold change” value was -0.798.

As to B7, the “median log2 fold change” value was -0.29.

With B8, the “median log2 fold change” value is 0.174.

On to B9, for which the “median log2 fold change” value is -0.061.

As for B10, the “median log2 fold change” value is 0.0662.

For B11, the “median log2 fold change” value was determined as 0.2.

Consider B12, for which the “median log2 fold change” value was -0.715.

B13: the “median log2 fold change” value was 0.0143.

In the case of B14, the “median log2 fold change” value was determined as 0.239.

As to B15, the “median log2 fold change” value is 0.15.

With B16, the “median log2 fold change” value is -0.302.

B17: the “median log2 fold change” value is -0.0585.

Regarding B18, the “median log2 fold change” value is -0.302.

Consider B19, for which the “median log2 fold change” value was -0.139.

For B20, the “median log2 fold change” value was determined as 0.284.

Consider B21, for which the “median log2 fold change” value was -0.998.

Turning to B22, the “median log2 fold change” value was -0.0573.

Consider B23, for which the “median log2 fold change” value is 0.00161.

On to B24, for which the “median log2 fold change” value is -0.605.

As to B25, the “median log2 fold change” value is 0.197.

For B26, the “median log2 fold change” value was 0.261.

Consider B27, for which the “median log2 fold change” value is -0.199.

On to B28, for which the “median log2 fold change” value is -0.124.

As to B29, the “median log2 fold change” value was -0.718.
